In PubChem BioAssay (NCI) one finds growth data, which are given here for 40 molecules.

Values joined by “and” are separate entries in the source; they are usually repeats but may differ in a detail not shown here. Equal values may be shown once. Compounds without any hit were thinned out: in the full panel of roughly 83,000, 20% have a hit.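 A percent growth of 40 corresponds to 60% growth inhibition; 0 means no net growth; -100 means all cells died. Active threshold: below 10.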 Active and inactive are the calls of the source.

In the experiment the test system is UACC-62 melanoma. The experiment in a line: NCI-60 one-dose screen, 48 h (100 = growth as untreated, 0 = no growth, -100 = all killed). Particulars: 10 µM unless noted. On the procedure: Growth inhibition of the UACC-62 human tumor cell line is measured as a screen for anti-cancer activity. Cells are grown in 96 well plates and exposed to the test compound for 48 hours. Compounds are tested at a single concentration, which is 10^-5 M for most compounds. The reported endpoint is percent growth (GI% or GIPRCNT), where numbers from 0 - 100% represent growth inhibition, and numbers from -100% - 0 represent cell death. For example, a value of 40 represents 60% growth inhibition. A value of 0 means no net growth occurred over the course of the experiment. A value of -40 indicates 40% of cells at the beginning of the experiment died by the end of the experiment. A value of -100 means all cells are dead at the end of the experiment.
NCI-60 Human Tumor Cell Lines Screen was performed using the standard one-dose NCI protocol, which is described in more detail at https://dtp.cancer.gov/discovery_development/nci-60/default.htm.
Compounds with GIPRCNT values below 10 were considered active. Activity score was based on GIPRCNT using the following formula: […]
Score is 0 for GIPRCNT values of 100 or above, 50 for GIPRCNT values of 0, and 100 for GIPRCNT values of -100.
Turning to `Nc1nc2c(s1)CCc1c-2c(Br)n(Cc2ccccc2)c1Br`, the growth is 78.3% (inactive).

For the molecule `N#Cc1cnn2c1n[n+]([O-])c1ccc(Cl)cc12`, the growth was -91.7% [100 µM] (active) and -100% [100 µM] (active). Consider `CCC1CC(C)C(O)/C=C/C=C/CC(C)OC(=O)CC(O)C(OC)C1OC1OC(C)CC(O)(C(C)=O)C1O` (stereo not given), for which the growth is 67.6% [100 µM] (inactive) and 33.4% [100 µM] (inactive).

On to `O=C(CC(O)c1ccccc1)Nc1ccccn1` (stereo not given), for which the growth was 98.3% (inactive).

For `Cc1cc(-c2nc3ccccc3s2)ccc1N`, the growth was 46.1% [100 µM] (inactive) and 40.6% [100 µM] (inactive). As for `CCCCc1ccc(C(O)(CCN2CC3CCC(CC3)C2)c2ccccc2)cc1` (stereo not given), the figure is 108% (inactive); as for `O=C1CN2CCC1C/C2=C\c1ccnc2c(Cl)cccc12` (stereo not given), 90.5% (inactive); as for `CC1(C)CC(=O)C2=C(C1)Nc1cc3c(cc1C2c1ccc(F)cc1)OCO3` (stereo not given), 98.7% (inactive). As to `Cc1nn2c(-c3nc4ccc(Cl)cc4[nH]3)c(-c3ccc(F)cc3)nc2s1`, the growth was 91.6% (inactive).

Turning to `COc1ccc(S(=O)(=O)c2ccc(C(N)=O)cc2)cc1NC(=O)c1[nH]c(C)c2c1CCCCC2=O`, the growth is 17% (inactive). Next, `COc1c(O)c2c3c(c1OC)-c1ccccc1CC3N(S(=O)(=O)c1ccc(C)cc1)CC2` (stereo not given): 58% (inactive); `Oc1ccccc1-c1n[nH]c(-c2ccccc2O)n1`: 45.8% [100 µM] (inactive) and 4.35% [100 µM] (active).

On to `COc1ccc(NC(=O)c2ccc3c(c2)nc(-c2ccc(Cl)cc2)n3-c2cc(C(C)(C)C)[nH]n2)cc1`, for which the growth was 79.6% (inactive). With `COC(=O)c1c2c(c(C)[n+]([O-])c1C)C(=O)C=C(NCc1cccc(OC)c1)C2=O`, the growth is -68.1% (active). As for `Cc1ccc(S(=O)(=O)c2ccc3[nH]c(=O)[nH]c(=O)c3c2)cc1`, the figure is 92.9% (inactive); as for `Cc1sccc1C(=S)Nc1ccc(Cl)c(/C=N/OC(C)(C)C)c1`, -86.5% [100 µM] (active) and -92.3% [100 µM] (active).

`ClC(Cl)(Cl)C1CCOC1n1nnc2ccccc21` (stereo not given): the growth is 65.4% [100 µM] (inactive) and 12.8% [100 µM] (inactive). As for `Nc1cc(Br)c(-c2nnc(CCC(=O)c3nc4ccccc4[nH]3)o2)c(Br)c1`, the figure is 55.6% (inactive). Next, `COc1ccc(S(=O)(=O)ON=C2C=C(C)C(=O)C(C)=C2)cc1`: 91.2% (inactive).

As for `O=c1[nH]c(=S)c2c(n1CCCO)CCC2`, the growth is 97.2% (inactive).

In the case of `COc1ccc(/C=N/NC(=O)c2cnn(CC(O)Cc3ccccc3)c2N)cc1OC1CCCC1` (stereo not given), the growth was 82.8% (inactive). As for `CC1=C(C/C=C(\C)CCC[C@H](C)CCC[C@H](C)CCCC(C)C)C(=O)c2ccccc2C1=O`, the figure is 105% (inactive); as for `COC(=O)c1ccc(C(=O)Nc2ccccc2N)cc1`, 61.2% (inactive). As for `COc1ccc(NC(=O)COc2ccccc2)c(C(N)=O)c1`, the figure is 43% (inactive); as for `CCCN(CCC)c1ccc(/C=C/c2ccc3cc(OCC)ccc3n2)cc1`, 86.6% (inactive). As to `CN([N-]C(=O)CC(=O)[N-]N(C)C(=S)c1ccccc1)C(=S)c1ccccc1.[Cu+2]`, the growth is -92.4% (active). Next, `O=C1CC(c2ccsc2)c2snc(-c3ccc(Cl)cc3)c2N1` (stereo not given): 30.8% (inactive); `COc1ccc(C2SC(C)C(=O)N2CCc2cccs2)cc1OC` (stereo not given): 73.5% (inactive); `Clc1ccc(Nc2ccnc(N3CCN(c4ccnc5cc(Cl)ccc45)CC3)n2)cc1`: 31.3% (inactive). For `CC(=O)OC(C)c1cc2c(s1)C(=O)c1ccsc1C2=O` (stereo not given), the growth was -64.5% [100 µM] (active) and -100% [100 µM] (active). Next, `O=C(N/N=C/c1ccc(F)cc1)c1[nH]c2ccc(I)cc2c1-c1ccccc1`: 35.2% (inactive); `COc1cccc(OC)c1OC(=O)c1ccccc1`: 97.1% (inactive). Regarding `O=c1oc2ccccc2cc1-c1csc(N=Nc2c(O)[nH]c3ccc(Br)cc23)n1`, the growth is 95% (inactive). Next, `N#Cc1ccc(C(F)(F)F)nc1N1CCC(C(=O)Nc2ccc(Cl)cc2)CC1`: 84.8% (inactive). With `CCOC(=O)c1cc2c(n(C)c1=O)-c1cnn(-c3ccc(OC)cc3)c1CC2`, the growth is 91.1% (inactive). For the molecule `O=c1c(-c2ccc3c(c2)OCO3)coc2c3c(ccc12)OCO3`, the growth was 49.2% [100 µM] (inactive) and -100% [100 µM] (active). For `CON=C1C[C@]2(C[C@@H]3C[C@@H](C/C=C(\C)C[C@@H](C)/C=C/C=C4\CO[C@@H]5[C@H](O)C(C)=C[C@@H](C(=O)O3)[C@]45O)O2)O[C@H](/C(C)=C/C(C)C)[C@H]1C`, the growth is 70.6% (inactive). With `COc1ccc(-n2ncc3c4nc(OC)c(S(=O)(=O)c5ccccc5)cc4ccc32)cc1`, the growth is 59.9% (inactive). Next, `CC(=O)Nc1ccc(S(=O)(=O)N/N=C\c2ccc(Cl)c(Cl)c2)cc1`: 99.2% (inactive); `COc1ccc(/C=C(\C#N)c2ccc(OC)cc2)cc1`: 54.5% (inactive).
